In the library only some 0.97% were active in any assay of this set; here they are far more common.
CCT chaperon mod = High-Throughput Screening for Modulators of Cytosolic Chaperonin Activity; purified chaperonin ATPase assay, HTRF ADP detection, 30 min; activity change, % (no concentration beside the values), hits read low; actives 0.3% (n = 360,000); AID 651819, 2012; in the data active means activity change below about -30%
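TRiC at 40 or 20 nM final (batch-dependent) in 30 mM Tris pH 7.4, 100 mM KCl, 5 mM MgCl2, 1 mM DTT, with compound at single 76 uM and 10 uM ATP, 30 min at 37 deg C. ADP detected by HTRF Transcreener, 665/615 ratio.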
PI4K2A block = qHTS for small molecular inhibitors of PI4K2A. activity change, negative = inhibition, % at 76.9 µM. AID 1346378, 2018. actives 0.13% (n = 420,000). purified PI4K2A, ADP-Glo luminescence, 1 h; stronger effect = lower value. Phosphatidylinositol 4-kinase type 2-alpha (Homo sapiens), Q9BTU6; in the data active means activity change below about -50%; inconclusive means mostly about -30% to -49%;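 further: -100% = wells without enzyme as full effect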
Target sequence (Q9BTU6 whole entry, looked up): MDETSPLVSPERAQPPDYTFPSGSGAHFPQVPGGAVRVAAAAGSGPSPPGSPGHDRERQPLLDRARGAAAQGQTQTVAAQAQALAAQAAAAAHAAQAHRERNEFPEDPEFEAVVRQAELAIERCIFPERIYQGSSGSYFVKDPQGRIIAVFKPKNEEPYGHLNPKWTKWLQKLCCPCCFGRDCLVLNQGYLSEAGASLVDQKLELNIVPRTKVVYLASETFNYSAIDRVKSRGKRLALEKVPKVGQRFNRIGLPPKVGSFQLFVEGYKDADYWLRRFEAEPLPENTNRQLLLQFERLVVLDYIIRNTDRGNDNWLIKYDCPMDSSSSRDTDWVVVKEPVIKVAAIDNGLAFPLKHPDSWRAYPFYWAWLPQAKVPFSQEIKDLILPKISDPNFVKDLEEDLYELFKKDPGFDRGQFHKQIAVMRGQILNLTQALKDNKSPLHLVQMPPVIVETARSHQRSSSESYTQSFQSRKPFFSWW
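ADP-Glo luminescence measured ADP generated by PI4K2A enzyme (4 ug/mL before mixing) with 1.2 mM PI substrate (pre-mix) and 300 microM ATP (pre-mix). Tris pH7.5 buffer with MgCl2, Triton X-100; 1 h reaction at ambient temperature.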
CtBP-E1A blk = qHTS Assay for Inhibitors of the CtBP/E1A Interaction | CtBP / adenovirus E1A interaction (AlphaScreen) | AlphaScreen GST-E1A/His-CtBP binding, 1536-well; stronger effect = lower value | activity change, % (no concentration beside the values) | actives 0.49% (n = 340,000)
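Protein mix (5X: 125 nM each GST-E1A, His-CtBP) was incubated with pinned compound 2 h at 37 deg C in dark, in 50 mM Tris pH 8.0 buffer with 300 mM NaCl. Glutathione donor and nickel acceptor beads followed; AlphaScreen signal read after 1 h.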
Six1-Eya2 blk = qHTS Assay for Inhibitors of the Six1/Eya2 Interaction. AlphaScreen GST-Six1/His-Eya2 binding, biochemical; stronger effect = lower value. activity change, % (no concentration beside the values). actives 0.56% (n = 360,000). AID 651725, 2012
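GST-Six1 + His-Eya2 (5X stock: 250/500 nM); Tris pH 8.0, 300 mM NaCl, 0.05% BSA, 0.02% Tween 20; GSH donor/Ni acceptor beads; 1 h 37 °C dark; AlphaScreen readout.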
Eya2 phos inh = qHTS Assay for Inhibitors of the Phosphatase Activity of Eya2; Protein phosphatase EYA2 (Homo sapiens), O00167; recombinant Eya2, OMFP fluorescence dephosphorylation (OMFP is methylfluorescein phosphate); Potency, µM (highest dose often 76.9 µM), without a hit: at the highest dose activity, negative = inhibition, hits mostly inhibitors; actives 0.006% (n = 330,000); AID 488837, 2010; active means well fitted inhibition curve with a large enough effect; inconclusive means small, poorly fitted or top-dose-only effect, or effect the other way; further: potency means the concentration at half of the fitted maximal effect
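Eya2 (0.2 uM) preincubated 10 min at ambient with compound, then OMFP substrate added at 50 uM; 10 min reaction in 50 mM HEPES pH 7.5, 50 mM NaCl, 5 uM MgCl2, 0.05% BSA, 1 mM DTT. Fluorescence read at Ex 485/Em 525 nm.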
* = called active by the depositor; ? = inconclusive; . = no result shown; ! = not active in a repeat. Unless noted, no stated cut-off is given here; in the data, active means activity change below about -65%; inconclusive means mostly about -30% to -63%; inactive means weaker than that. Unless noted, on the % scale 0 is the no-effect control and ±100 the full control effect.

SMILES	CCT chaperon mod	PI4K2A block	CtBP-E1A blk	Six1-Eya2 blk	Eya2 phos inh
CCCCC(O)/C=C(C)/C=C/C=C/C(=O)N1CCCC1=O (configuration not stated)	.	-1	.	.	.
CC(=O)Nc1ccc(-c2csc(NC(=O)c3ccc(C)o3)n2)cc1	1	-9	-3	-14	27%
COc1cccc(/C=N/Nc2nnc(C)n2N)c1O	0	-23	-88*	-73*	0%
CCOc1ccccc1NC(=O)Cn1nnc2sc3c(c2c1=O)CCC(C(C)(C)C)C3 (configuration not stated)	.	-2	.	.	.
CN(C)c1ccc(CCc2ccc(N)cc2)cc1	-1	-1	?	0	.
CCCS(=O)(=O)c1ncc(Cl)c(C(=O)Nc2ccc(S(=O)(=O)Nc3ncccn3)cc2)n1	1	-22	-77*	-83*	4%
O=c1oc2ccccc2cc1-c1csc(NN=C2CCCC2)n1	-1	-6	22	21	1%
NC(c1ccccc1)c1ccncc1 (configuration not stated)	-43*	-2	.	-1	-2%
C/C(=N\O)c1ccc(OCC(=O)N2CCCCC2)cc1	.	1	.	.	.
CC1CCN(S(=O)(=O)c2ccc3c(c2)N(CC(=O)N2CCN(c4ccc(Cl)cc4)CC2)C(=O)CO3)CC1	.	-3	.	.	.
CC(C)Cc1nnc(NC(=O)c2cccc(S(=O)(=O)N3CCOCC3)c2)s1	-59*	-1	0	0	-5%
Cc1cc(NS(=O)(=O)c2ccc(NC(=O)COc3ccc(C#N)cc3)cc2)nc(C)n1	-32*	-2	0	-18	11%
CC1=C(C(=O)OCc2ccccc2)C(c2cccc(Cl)c2Cl)CC(=O)N1 (configuration not stated)	.	-6	.	.	.
COc1cccc(NC(=O)c2csc3c2CCCC3)c1	-1	-1	-19	12	3%
O=C(Nc1cccc(C(=O)N2CCCCC2)c1)C1CC1	-48*	0	7	3	.
Cc1ccc(Cl)cc1N1CCN(C(=O)c2ccc(C)c(-n3c(C)nc4cccnc43)c2)CC1	.	-1	.	.	.
COc1ccc(NC(=O)Cn2c(=O)n(-c3ccc(Cl)cc3)c(=O)c3c(C)c(C(=O)N(C)C)sc32)cc1Cl	.	-1	.	.	.
Cc1cccc(-n2cnc(C(=O)NNC(=S)Nc3ccc(Cl)cc3)c2)n1	1	0	-88*	-90*	-13%
CC1=C(C(=O)NCCc2ccc(Cl)cc2)C2(CCCCC2)OC1=O	.	2	.	.	.
CCOc1cccc(/C=N/NC(=O)c2ccc3c(c2)OCCO3)c1O	-4	-5	-87*	?	1%
COc1cccc(-c2cc(NC=O)c3ncc(-c4cc(OC)c(OC)c(OC)c4)n3c2)c1	0	-3	?	-15	.
O=C(CNC(=O)c1cccc(F)c1)N/N=C/c1cc(Br)ccc1OC(=O)/C=C/c1ccco1	-4	2	-88*	-88*	-11%
CCSC1=C(C#N)C(c2ccccc2OC)CC(=O)N1 (configuration not stated)	-1	-65*	0	11	-22%
CC(C)(C)c1ccc(C(=O)CCCCl)cc1	.	-5	.	.	.
COc1cc(/C=N/Nc2nncn2N)ccc1OCc1c(C)no[n+]1[O-]	-1	-28	-5	-5	-8%
SMILES	CCT chaperon mod	PI4K2A block	CtBP-E1A blk	Six1-Eya2 blk	Eya2 phos inh
CC(C)n1c(O)c(N=NC(=O)c2ccccc2NS(=O)(=O)c2cccs2)c2ccccc21	-4	1	.	-86*	2%
O=C(CNC(=O)c1ccccc1O)N/N=C/c1cc(Br)ccc1OC(=O)/C=C/c1ccco1	-5	8	-95*	-85*	7%
NC(=S)NN=Cc1c[nH]c2nccnc12	1	-17	-24	-66*	.
Cc1nn(-c2cccc(Cl)c2)c2c1C(c1cccnc1)C(C#N)=C(N)O2 (configuration not stated)	2	-51*	14	-4	11%
Cc1ccc(NC2=C/C(=N\S(=O)(=O)c3cccs3)c3ccccc3C2=O)c(C)c1	-4	?	-85*	-84*	-24%
CCC(=O)NC(c1cccs1)c1cc(Cl)c2cccnc2c1O (configuration not stated)	-2	-1	.	-89*	1%
S=C(Nc1ccccc1)Nc1ccccn1	1	5	-1	-2	.
Cc1cc(=O)[nH]c(N/N=C/c2ccc(Br)s2)n1	-2	-16	?	-73*	-19%
Cn1c(=O)c2c(-c3ccccc3)n3c(c2n(C)c1=O)C(c1ccc([N+](=O)[O-])cc1)Nc1ccccc1-3 (configuration not stated)	.	4	.	.	.
COc1ccc(-n2nc3c(c2NC(=O)COc2ccccc2F)CS(=O)(=O)C3)cc1	-32*	-1	6	-1	-10%
Cc1ccc(C)c(OCCCC(C)(C)C(=O)O)c1	-3	-62*!	0	-21	3%
CCOC(=O)c1ccc(O)c(O)c1	.	-1	.	.	.
N#Cc1c(=O)c2nc(NCc3ccccc3)ncc2n2ccccc12	1	-4	?	-66*	4%
Cc1cc(C)nc(SCNC(=O)c2ccc(F)cc2)n1	-32*	-2	-1	10	-2%
Cc1ccc(S(=O)(=O)N2CCOCC2)cc1C(=O)Nc1cccc(C(=O)NC2CC2)c1	-3	1	3	-2	16%
CCOc1cc(CNc2ccc(N3CCOCC3)cc2)cc(Br)c1OCC	-1	-5	-67*	-27	-19%
O=C(Nc1nc2ccccc2[nH]1)c1ccc(S(=O)(=O)N2CCOCC2)cc1	-2	6	.	-1	6%
O=S(=O)(c1cccc(-c2nnco2)c1)N1CCCC1	2	2	2	1	1%
CC(c1ccccc1)c1nnc(NC(=O)Nc2ccccc2F)s1 (configuration not stated)	-1	-50*	0	9	-11%
O=C(N/N=C/c1ccc(O)cc1O)C(=O)N/N=C/c1ccc(O)cc1O	0	3	-92*	-68*	6%
O=C(O)c1cc(Nc2cc(Cl)c3nonc3c2[N+](=O)[O-])ccc1O	2	-59*	.	-79*	-9%
CC(=O)N1CCc2c(sc3c2c(=O)n(-c2cccc(Cl)c2C)c(=O)n3Cc2ccccc2C)C1	.	-3	.	.	.
O=C(c1cc(O)c(O)c(O)c1)c1ccc(O)c(O)c1O	.	-8	.	.	.
CSc1nnc(C)c(/C=C/NOCc2ccc(Cl)cc2)n1	-2	-3	-2	-6	3%
Oc1ccc(/C=N/n2c(-c3ccco3)csc2=Nc2cccnc2)c(O)c1	0	2	-93*	-93*	-1%
Cc1ccc(Cl)cc1NC(=O)N1CCC(CN2CCc3ccccc3C2)CC1	.	7	.	.	.

Screens deposited in PubChem BioAssay by National Center for Advancing Translational Sciences (NCATS).
